Source: the supplement of paper PMC10849652
Of roughly 7,900 targets only a part is listed; those with a hit were picked by preference. About 0.6% of all pairs of compound and target were hits. Values without a mark were called inactive.

Legend:
Experiment in all cases: log2 fold change, soluble protein after heating vs DMSO (PISA); higher = thermal stabilisation; K562 cells, 10 uM, 30 min; active = over 0.2 and 3.5 SD of the protein, either way, in both replicates (recomputed)
erlotinib = compound: C#Cc1cccc(Nc2ncnc3cc(OCCOC)c(OCCOC)cc23)c1 [erlotinib]
In short: (§1)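 Thermal stability values are relative to control samples and come from duplicates. They are expressed as log2 fold changes. For measurement, K562 cells (2×10^6 cells/mL) received 10 μM compound for 30 min, and aliquots were heated for 3 min over 48°C-58°C, pooled, and extracted at 4°C in PBS with 0.5% NP-40. Soluble protein, the supernatant after 21,000xg for 90 min, was quantified by TMTpro 16plex LC-MS/MS with equalised channel sums.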

[1] = compound: C/C(=N\NC(=O)C1=CC(=CC=C1)S(=O)(=O)N2CCOCC2)/C3=C(C=CC(=C3)Cl)O
In short: as §1

[2] = compound: C1=CC(=C(C=C1Cl)C2=NC3=NC=CN=C3C(=N2)NC4=CC=NC=C4)F
In short: as §1

[3] = compound: C1=CC(=CC=C1C2=NC3=C(N2)C=C(C=C3)C(=O)N)OC4=CC=C(C=C4)Cl
In short: as §1

[4] = compound: C1=CC2=C(C=CC(=C2)/C=C\3/C(=O)NC(=NCC4=CC=CS4)S3)N=C1
In short: as §1

[5] = compound: C1=CC2=NC=CN=C2C=C1/C=C/3\C(=O)NC(=O)S3
In short: as §1

[6] = compound: C1=CC=C(C=C1)C2=NC(=C(N2)C3=CC=NC=C3)C4=CC(=C(C=C4)Cl)O
In short: as §1

[7] = compound: C1=CC=C2C(=C1)C3=NNC4=CC=CC(=C43)C2=O
In short: as §1

[8] = compound: C1CCN(C1)C(=O)NC2=CC=CC(=C2)NC3=NC=C(C(=N3)NCCC4=CN=CN4)Br
In short: as §1

[9] = compound: C1CN(CCC1(CC2=CC=C(C=C2)Cl)N)C3=NC=NC4=C3C=CN4
In short: as §1

IRAK-1-4 Inhibitor I = compound: C1COCCN1CCN2C3=CC=CC=C3N=C2NC(=O)C4=CC(=CC=C4)[N+](=O)[O-] [IRAK-1-4 Inhibitor I]
In short: as §1

ibrutinib = compound: C=CC(=O)N1CCC[C@@H](n2nc(-c3ccc(Oc4ccccc4)cc3)c3c(N)ncnc32)C1 [ibrutinib]
In short: as §1

[10] = compound: CC(=O)c1cnc2ccc(-c3cc(Cl)c(O)c(Cl)c3)nc2c1N[C@H]1CC[C@H](CN(C)C)CC1
In short: as §1

ralimetinib = compound: CC(C)(C)Cn1c(N)nc2ccc(-c3[nH]c(C(C)(C)C)nc3-c3ccc(F)cc3)nc21 [ralimetinib]
In short: as §1

[11] = compound: CC(C)(O)CC(=O)NCCn1ccc2ncnc(Nc3ccc(Oc4cccc(C(F)(F)F)c4)c(Cl)c3)c21
In short: as §1

[12] = compound: CC(C)C1=C2N=C(C=C(N2N=C1)NCC3=CC=CC=C3)NCCCCCCN
In short: as §1

[13] = compound: CC(C)C[C@@H](C=O)NC(=O)[C@H](CC(C)C)NC(=O)[C@H](CC(C)C)NC(=O)OCc1ccccc1
In short: as §1

pinometostat = compound: CC(C)N(C[C@H]1O[C@@H](n2cnc3c(N)ncnc32)[C@H](O)[C@@H]1O)[C@H]1C[C@@H](CCc2nc3cc(C(C)(C)C)ccc3[nH]2)C1 [pinometostat]
In short: as §1

[14] = compound: CC1=C(C(CC(=O)N1)C2=CC=C(C=C2)C(F)(F)F)C(=O)NC3=C(C=C4C(=C3)C=NN4)F
In short: as §1

[15] = compound: CC1=C(C2=C(C=C1)C(=O)C3=CC=CC=C3N2CCCN)C
In short: as §1

Chain of UniProt Q92890 (Q92890 whole entry, looked up): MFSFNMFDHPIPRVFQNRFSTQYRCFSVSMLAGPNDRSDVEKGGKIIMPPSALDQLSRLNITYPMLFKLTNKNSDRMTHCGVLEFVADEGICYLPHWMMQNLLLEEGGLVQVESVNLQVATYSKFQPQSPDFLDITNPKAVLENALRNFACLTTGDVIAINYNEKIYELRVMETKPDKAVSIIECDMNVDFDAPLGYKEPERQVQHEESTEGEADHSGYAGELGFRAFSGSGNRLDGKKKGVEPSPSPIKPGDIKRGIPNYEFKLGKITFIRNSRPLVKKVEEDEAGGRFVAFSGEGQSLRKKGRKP
Chain of UniProt Q15906 (Q15906 whole entry, looked up): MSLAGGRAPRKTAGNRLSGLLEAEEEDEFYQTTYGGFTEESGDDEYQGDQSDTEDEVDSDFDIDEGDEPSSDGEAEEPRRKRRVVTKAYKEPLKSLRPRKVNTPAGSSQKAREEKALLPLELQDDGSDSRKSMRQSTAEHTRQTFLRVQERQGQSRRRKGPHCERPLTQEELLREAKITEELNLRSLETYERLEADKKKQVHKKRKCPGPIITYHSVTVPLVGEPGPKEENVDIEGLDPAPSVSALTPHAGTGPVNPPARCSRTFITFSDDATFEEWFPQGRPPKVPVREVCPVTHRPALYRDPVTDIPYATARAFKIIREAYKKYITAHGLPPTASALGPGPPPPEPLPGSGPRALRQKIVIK
Chain of UniProt Q9Y5L0 (Q9Y5L0 whole entry, looked up): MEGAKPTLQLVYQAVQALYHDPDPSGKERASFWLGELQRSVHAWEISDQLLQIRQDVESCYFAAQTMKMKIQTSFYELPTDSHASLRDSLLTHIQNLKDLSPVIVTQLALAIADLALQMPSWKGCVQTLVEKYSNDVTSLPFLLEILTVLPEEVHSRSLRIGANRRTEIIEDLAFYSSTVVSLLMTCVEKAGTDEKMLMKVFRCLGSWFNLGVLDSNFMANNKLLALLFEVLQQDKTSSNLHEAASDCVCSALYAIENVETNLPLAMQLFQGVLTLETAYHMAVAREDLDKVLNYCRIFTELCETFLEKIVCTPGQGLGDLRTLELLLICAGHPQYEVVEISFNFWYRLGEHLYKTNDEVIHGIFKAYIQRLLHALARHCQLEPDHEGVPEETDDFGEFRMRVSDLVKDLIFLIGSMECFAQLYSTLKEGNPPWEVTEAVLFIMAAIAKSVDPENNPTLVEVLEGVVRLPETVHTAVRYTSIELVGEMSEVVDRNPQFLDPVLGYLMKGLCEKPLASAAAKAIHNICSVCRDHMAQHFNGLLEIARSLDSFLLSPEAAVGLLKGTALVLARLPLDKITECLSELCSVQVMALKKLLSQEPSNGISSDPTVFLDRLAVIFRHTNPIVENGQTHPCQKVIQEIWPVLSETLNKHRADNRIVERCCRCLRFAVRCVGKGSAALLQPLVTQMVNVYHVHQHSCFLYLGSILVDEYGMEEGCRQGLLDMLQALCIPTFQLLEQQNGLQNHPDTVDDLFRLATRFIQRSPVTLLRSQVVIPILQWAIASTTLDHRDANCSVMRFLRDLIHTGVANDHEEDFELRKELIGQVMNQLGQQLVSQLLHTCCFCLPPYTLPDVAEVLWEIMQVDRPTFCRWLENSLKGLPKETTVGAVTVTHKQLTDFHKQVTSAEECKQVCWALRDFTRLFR
Chain of UniProt Q86XT9 (Q86XT9 whole entry, looked up): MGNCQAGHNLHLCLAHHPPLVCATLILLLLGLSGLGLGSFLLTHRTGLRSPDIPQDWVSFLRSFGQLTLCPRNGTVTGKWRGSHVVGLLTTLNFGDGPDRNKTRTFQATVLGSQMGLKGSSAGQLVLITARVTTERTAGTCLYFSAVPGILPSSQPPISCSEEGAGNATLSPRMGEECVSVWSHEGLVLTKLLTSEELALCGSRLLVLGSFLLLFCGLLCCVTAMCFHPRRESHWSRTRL
Chain of UniProt Q13263 (Q13263 whole entry, looked up): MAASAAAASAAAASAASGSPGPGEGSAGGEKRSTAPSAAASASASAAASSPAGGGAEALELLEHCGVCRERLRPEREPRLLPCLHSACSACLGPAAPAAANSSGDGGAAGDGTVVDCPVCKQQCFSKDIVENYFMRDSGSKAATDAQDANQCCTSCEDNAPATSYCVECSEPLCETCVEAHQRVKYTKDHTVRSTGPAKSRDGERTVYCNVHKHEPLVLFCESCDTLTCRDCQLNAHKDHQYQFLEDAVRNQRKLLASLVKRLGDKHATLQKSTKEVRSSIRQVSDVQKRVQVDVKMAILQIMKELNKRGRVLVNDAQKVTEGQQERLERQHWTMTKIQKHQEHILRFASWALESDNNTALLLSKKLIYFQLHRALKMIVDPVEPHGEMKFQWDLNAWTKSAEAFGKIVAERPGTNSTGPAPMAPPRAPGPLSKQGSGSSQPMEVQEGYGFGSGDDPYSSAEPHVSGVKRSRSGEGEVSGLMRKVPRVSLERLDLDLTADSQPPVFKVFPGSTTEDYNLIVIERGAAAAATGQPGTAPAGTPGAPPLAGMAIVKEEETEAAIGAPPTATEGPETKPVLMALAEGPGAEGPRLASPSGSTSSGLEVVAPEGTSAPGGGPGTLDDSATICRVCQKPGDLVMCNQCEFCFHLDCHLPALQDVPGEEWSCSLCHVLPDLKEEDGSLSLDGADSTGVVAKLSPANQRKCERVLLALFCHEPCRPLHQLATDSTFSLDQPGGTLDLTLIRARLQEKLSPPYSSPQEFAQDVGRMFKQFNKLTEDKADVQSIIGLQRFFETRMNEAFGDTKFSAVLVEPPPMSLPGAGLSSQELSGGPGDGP
Chain of UniProt O43156 (O43156 whole entry, looked up): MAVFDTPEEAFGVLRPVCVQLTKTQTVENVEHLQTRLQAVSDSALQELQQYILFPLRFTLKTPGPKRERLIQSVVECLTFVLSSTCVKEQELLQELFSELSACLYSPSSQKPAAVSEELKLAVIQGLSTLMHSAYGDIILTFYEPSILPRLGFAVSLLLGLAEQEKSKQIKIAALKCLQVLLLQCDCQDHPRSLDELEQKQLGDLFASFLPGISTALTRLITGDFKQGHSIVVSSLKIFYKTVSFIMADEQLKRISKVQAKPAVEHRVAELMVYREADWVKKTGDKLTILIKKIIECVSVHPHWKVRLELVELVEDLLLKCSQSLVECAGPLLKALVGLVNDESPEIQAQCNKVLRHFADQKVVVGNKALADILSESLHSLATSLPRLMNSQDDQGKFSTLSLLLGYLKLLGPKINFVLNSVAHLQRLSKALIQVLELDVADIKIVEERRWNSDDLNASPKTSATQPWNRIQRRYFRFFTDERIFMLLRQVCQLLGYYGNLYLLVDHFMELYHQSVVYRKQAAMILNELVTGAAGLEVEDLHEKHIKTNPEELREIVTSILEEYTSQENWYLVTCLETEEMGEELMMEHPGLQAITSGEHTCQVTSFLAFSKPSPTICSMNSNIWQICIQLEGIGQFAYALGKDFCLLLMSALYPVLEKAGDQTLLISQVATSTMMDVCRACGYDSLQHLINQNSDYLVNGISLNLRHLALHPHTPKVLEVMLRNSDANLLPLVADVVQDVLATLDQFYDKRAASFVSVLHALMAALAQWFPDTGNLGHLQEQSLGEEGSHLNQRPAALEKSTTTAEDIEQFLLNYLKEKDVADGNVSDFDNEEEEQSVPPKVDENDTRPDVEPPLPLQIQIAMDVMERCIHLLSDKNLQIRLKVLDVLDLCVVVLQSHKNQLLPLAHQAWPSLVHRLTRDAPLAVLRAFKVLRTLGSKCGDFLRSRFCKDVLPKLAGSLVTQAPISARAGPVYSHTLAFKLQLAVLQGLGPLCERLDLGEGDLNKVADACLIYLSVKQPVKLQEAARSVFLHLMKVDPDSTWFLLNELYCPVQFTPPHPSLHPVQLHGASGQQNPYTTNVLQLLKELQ
Chain of UniProt Q6NUQ4 (Q6NUQ4 whole entry, looked up): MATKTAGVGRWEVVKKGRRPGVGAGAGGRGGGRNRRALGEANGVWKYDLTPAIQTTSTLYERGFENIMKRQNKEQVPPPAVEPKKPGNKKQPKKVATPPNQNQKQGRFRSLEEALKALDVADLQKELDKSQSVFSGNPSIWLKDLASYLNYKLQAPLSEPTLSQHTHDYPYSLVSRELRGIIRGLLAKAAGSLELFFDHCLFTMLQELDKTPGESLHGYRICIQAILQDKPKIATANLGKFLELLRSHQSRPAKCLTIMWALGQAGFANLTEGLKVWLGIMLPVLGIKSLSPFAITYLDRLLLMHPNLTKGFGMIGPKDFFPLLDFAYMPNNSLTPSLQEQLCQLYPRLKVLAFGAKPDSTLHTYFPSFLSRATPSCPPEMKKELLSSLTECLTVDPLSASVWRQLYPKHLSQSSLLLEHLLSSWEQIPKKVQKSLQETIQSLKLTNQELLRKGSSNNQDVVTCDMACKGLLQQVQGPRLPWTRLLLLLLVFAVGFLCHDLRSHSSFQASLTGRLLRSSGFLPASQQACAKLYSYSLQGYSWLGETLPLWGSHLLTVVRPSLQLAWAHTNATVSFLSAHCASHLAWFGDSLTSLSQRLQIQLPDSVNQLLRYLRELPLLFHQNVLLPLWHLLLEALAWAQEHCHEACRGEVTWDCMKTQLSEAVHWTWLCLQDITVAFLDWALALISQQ
Chain of UniProt Q99986 (Q99986 whole entry, looked up): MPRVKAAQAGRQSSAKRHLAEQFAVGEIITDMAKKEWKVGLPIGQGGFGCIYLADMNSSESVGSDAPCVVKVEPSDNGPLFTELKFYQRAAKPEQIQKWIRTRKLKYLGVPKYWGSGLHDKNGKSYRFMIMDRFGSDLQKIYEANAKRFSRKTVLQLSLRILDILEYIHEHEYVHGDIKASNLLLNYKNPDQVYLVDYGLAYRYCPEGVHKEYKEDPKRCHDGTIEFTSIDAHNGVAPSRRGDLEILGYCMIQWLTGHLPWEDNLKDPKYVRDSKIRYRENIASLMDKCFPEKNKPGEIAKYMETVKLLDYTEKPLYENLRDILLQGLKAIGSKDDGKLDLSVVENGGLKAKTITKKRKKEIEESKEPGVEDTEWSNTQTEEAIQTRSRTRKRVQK

Row | Target | log2 fold change (erlotinib) | log2 fold change [1] | log2 fold change [2] | log2 fold change [3] | log2 fold change [4] | log2 fold change [5] | log2 fold change [6] | log2 fold change [7] | log2 fold change [8] | log2 fold change [9] | log2 fold change (IRAK-1-4 Inhibitor I) | log2 fold change (ibrutinib) | log2 fold change [10] | log2 fold change (ralimetinib) | log2 fold change [11] | log2 fold change [12] | log2 fold change [13] | log2 fold change (pinometostat) | log2 fold change [14] | log2 fold change [15]
1 | TNPO3 (UniProt Q9Y5L0) | -0.01 | 0.132 | 0.068 | -0.009 | -0.014 | 0.029 | 0.023 | -0.007 | 0.004 | -0.03 | -0.006 | -0.02 | -0.014 | 0.024 | -0.156 | -0.154 | -0.08 | 0.006 | 0.036 | -0.02
2 | UFD1 isoform 1 (UniProt Q92890) | 0.001 | 0.019 | 0.051 | -0.008 | 0.012 | 0.015 | -0.01 | -0.021 | -0.036 | 0.024 | 0.025 | -0.018 | -0.005 | 0 | -0.04 | 0.04 | 0.021 | -0.04 | -0.016 | 0
3 | TNPO2 (UniProt O14787) | 0.075 | 0.115 | 0.033 | -0.064 | 0.077 | 0.017 | 0.018 | -0.008 | 0.027 | -0.008 | -0.088 | -0.023 | -0.051 | 0.027 | -0.138 | -0.339 (active) | -0.042 | 0.012 | 0.023 | -0.171
4 | VTI1A (UniProt Q96AJ9) | -0.07 | 0.026 | -0.037 | -0.014 | 0.015 | 0.087 | -0.055 | -0.002 | 0.019 | 0.005 | 0.095 | 0.012 | -0.009 | -0.111 | 0.019 | 0.005 | 0.028 | -0.016 | 0.028 | -0.01
5 | TTI1 (UniProt O43156) | -0.078 | 0.115 | -0.015 | -0.045 | 0.057 | 0.028 | 0.029 | 0.008 | 0.019 | 0.028 | -0.012 | 0.009 | -0.065 | 0.1 | -0.113 | -0.059 | 0.016 | 0.13 | -0.011 | 0.074
6 | TRMT10C (UniProt Q7L0Y3) | -0.015 | 0.066 | 0.09 | 0.062 | 0.009 | -0.007 | 0.036 | 0.036 | -0.008 | 0.009 | 0.029 | 0.011 | -0.07 | -0.06 | -0.055 | 0.012 | 0.005 | -0.021 | 0.016 | 0.014
7 | VRK1 (UniProt Q99986) | 0.087 | -0.055 | 0.119 | -0.016 | 0.038 | -0.024 | -0.039 | 0.078 | -0.044 | -0.045 | -0.041 | 0.032 | 0.338 | -0.033 | -0.32 | -0.013 | 0.055 | -0.008 | -0.027 | 0.433 (active)
8 | TRIM28 (UniProt Q13263) | 0.001 | 0.077 | 0.041 | -0.023 | -0.021 | 0.018 | -0.023 | 0.004 | -0.013 | -0.026 | -0.008 | -0.033 | 0.052 | -0.003 | -0.035 | -0.087 | 0.018 | -0.056 | -0.002 | -0.152
9 | TMEM214 (UniProt Q6NUQ4) | -0.068 | 0.016 | -0.019 | 0.001 | 0.015 | 0.017 | -0.044 | -0.025 | 0.009 | -0.088 | -0.076 | -0.063 | 0.028 | -0.03 | 0.019 | 0.066 | 0.044 | 0.073 | 0.014 | 0.074
10 | VAMP7 (UniProt P51809) | -0.02 | 0.003 | 0.077 | 0.005 | 0.016 | 0.007 | 0.065 | -0.001 | 0.001 | 0.03 | 0.018 | -0.048 | -0.041 | -0.022 | -0.006 | -0.169 | -0.001 | -0.027 | -0.011 | 0.025
11 | UTP3 (UniProt Q9NQZ2) | -0.098 | -0.076 | -0.748 | 0.063 | -0.068 | 0 | -0.255 | -0.004 | 0.006 | -0.203 | -0.053 | 0.072 | 0.031 | 0.021 | 0.062 | -0.062 | 0.253 | 0.159 |  | -0.571
12 | WASHC2A (UniProt Q641Q2) | 0.008 | -0.026 | -0.025 | 0.002 | 0.004 | 0.058 | -0.072 | -0.037 | 0.029 | -0.017 | -0.002 | -0.013 | 0.054 | 0.013 | 0.047 | -0.266 (active) | 0.025 | 0.033 | -0.004 | -0.044
13 | TMEM268 isoform 3 (UniProt Q5VZI3) | -0.161 | 0.061 | -0.166 | 0.054 | 0.024 | -0.138 | 0.118 | -0.21 | 0.13 | 0.045 |  | 0.036 | -0.042 | -0.056 | -0.334 | -0.095 | -0.016 |  | -0.033 | 0.014
14 | VPS72 isoform 2 (UniProt Q15906) | -0.017 | -0.062 | 0.053 | -0.108 | 0.04 | -0.094 | -0.054 | -0.134 | 0.056 | 0.028 |  | 0.119 | 0.033 | -0.122 | -0.177 | 0.133 | -0.117 |  | -0.092 | -0.473 (active)
15 | WDR46 (UniProt O15213) | -0.209 | -0.231 | -0.816 (active) | 0.008 | -0.154 | 0.065 | -0.055 | 0.052 | 0.057 | -0.087 | -0.159 | 0.099 | 0.15 | 0.175 | 0.066 | 0.192 | 0.154 | 0.242 | 0.033 | -0.382
16 | TMEM219 (UniProt Q86XT9) | -0.029 | 0.035 | 0.059 | 0.073 | 0.001 | 0.015 |  | 0.006 | 0.042 | 0.016 |  | 0.115 | 0.083 |  | -0.015 | 0.007 |  |  | 0.031 | -0.134
